The record followed here is the supplement of paper PMC11172423.

A number with no mark means an inactive call.

The first test concerns Madurella mycetomatis MM55. Put plainly: growth relative to untreated control; higher = less inhibition, active = 20 or less. To be noted: 25 µM. The procedure: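 Hyphal fragments of M. mycetomatis MM55 or F. senegalensis CBS197.79 in RPMI 1640/MOPS were exposed to each MMV COVID Box or Global Health Priority Box compound at 100 or 25 µM for 7 days at 37 °C. Viability was read with MTS (490 nm, M. mycetomatis) or resazurin (600 nm, F. senegalensis), background-corrected with a medium-only control and expressed as % growth relative to the untreated growth control. Inhibition of more than 80% was taken as growth inhibition.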
On to `CN(c1ncc2nc(Nc3cc(Cl)cc(C(F)(F)F)c3)n(C3CCNCC3)c2n1)C1CC1`, for which the growth was 54.8%.
On the same count and under the same terms, the same measure for `N#Cc1c(N)nc(NC2CC2)nc1N`: 91.3%.
For `Nc1nc(Nc2ccc3c(c2)CC[C@@H](N2CCCC2)CC3)nn1-c1cc2c(nn1)-c1ccccc1CCC2`, the growth is 4.07% (active).
The same measure, in the same setting: the same measure for `COc1cc(N2CCN(C)CC2)ccc1Nc1nccc(-c2cn(C)c3cnccc23)n1`: 36.2%; for `C[C@H]1O[C@@H](O[C@H]2[C@@H](O)C[C@H](O[C@H]3[C@@H](O)C[C@H](O[C@H]4CC[C@@]5(C)[C@H](CC[C@@H]6[C@@H]5CC[C@]5(C)[C@@H](C7=CC(=O)OC7)CC[C@]65O)C4)O[C@@H]3C)O[C@@H]2C)C[C@H](O)[C@@H]1O`: 94.5%.
The same measure, in the same setting: the same measure for `CCCCc1oc2ccccc2c1C(=O)c1cc(I)c(OCCN(CC)CC)c(I)c1`: 78.3%.
As to `CC(C)Oc1ccc(-c2nc(-c3cccc4c3CC[C@@H]4NCCO)no2)cc1C#N`, the growth was 3.06% (active).
Same read-out and setting: the same measure for `CN(C)CCN1CCCN(c2ccnc3ccsc23)CC1`: 76%; for `COc1ccc2nc3cc(Cl)ccc3c(Nc3cc(CN4CCCC4)c(O)c(CN4CCCC4)c3)c2n1`: 76.3%.
Still for that read-out and setting: the same measure for `O=C(Nc1ncccc1O)c1ccc(S(=O)(=O)NCCc2cccs2)cc1`: 128%; for `Cc1ccc(-c2noc(-c3ccccc3)n2)cc1`: 43.1%.
The same measure, in the same setting: the same measure for `O=C(c1ccc(Nc2nccc(-c3ccc(Cl)cc3)n2)cc1)N1CC[C@@H](CO)C1`: 113%.
In the case of `CC(=O)c1nn(-c2c(Cl)cc(C(F)(F)F)cc2Cl)c(N)c1S(C)=O` (stereo not given), the growth was 119%.
Still for that read-out and setting: the same measure for `Cc1cccc(C=NNc2cc(N3CCOCC3)nc(OCCc3ccccn3)n2)c1`: 45.9%; for `CN1CCN(c2ccc(C(=O)NCc3cnc(C#N)nc3NCC(C)(C)C)cc2)CC1`: 72.9%; for `CC(N)CCn1c(Nc2cc(Cl)cc(C(F)(F)F)c2)nc2cnc(NC3CCCC3)nc21` (stereo not given): 11.2% (active).
Still for that read-out and setting: the same measure for `O=C(OI(OC(=O)C(F)(F)F)c1ccccc1)C(F)(F)F`: 89.9%.
For `COc1cc(OC)c2c(O)nc(-c3cc(C)c(OCCO)c(C)c3)nc2c1`, the growth was 103%.
The same measure, in the same setting: the same measure for `Cc1c[nH]c(-c2cccc(C(=O)NC3CCC(CCN4CCc5ccc(C#N)cc5CC4)CC3)c2)n1` (stereo not given): 38.2%; for `CNC(=O)c1cc(Oc2ccc(NC(=O)Nc3ccc(Cl)c(C(F)(F)F)c3)c(F)c2)ccn1`: 69.9%.

Still in this test, the particulars now being: 100 µM.
Consider `CN(c1ncc2nc(Nc3cc(Cl)cc(C(F)(F)F)c3)n(C3CCNCC3)c2n1)C1CC1`, for which the growth is 5.99% (active).
Take `N#Cc1c(N)nc(NC2CC2)nc1N`: the growth is 95.4%.
As to `Nc1nc(Nc2ccc3c(c2)CC[C@@H](N2CCCC2)CC3)nn1-c1cc2c(nn1)-c1ccccc1CCC2`, the growth was 4.45% (active).
On the same count and under the same terms, the same measure for `COc1cc(N2CCN(C)CC2)ccc1Nc1nccc(-c2cn(C)c3cnccc23)n1`: 4.78% (active); for `C[C@H]1O[C@@H](O[C@H]2[C@@H](O)C[C@H](O[C@H]3[C@@H](O)C[C@H](O[C@H]4CC[C@@]5(C)[C@H](CC[C@@H]6[C@@H]5CC[C@]5(C)[C@@H](C7=CC(=O)OC7)CC[C@]65O)C4)O[C@@H]3C)O[C@@H]2C)C[C@H](O)[C@@H]1O`: 73.2%.
Still for that read-out and setting: the same measure for `CCCCc1oc2ccccc2c1C(=O)c1cc(I)c(OCCN(CC)CC)c(I)c1`: 87.6%.
Same read-out and setting: the same measure for `CC(C)Oc1ccc(-c2nc(-c3cccc4c3CC[C@@H]4NCCO)no2)cc1C#N`: 3.42% (active).
Regarding `CN(C)CCN1CCCN(c2ccnc3ccsc23)CC1`, the growth is 79.5%.
Still for that read-out and setting: the same measure for `COc1ccc2nc3cc(Cl)ccc3c(Nc3cc(CN4CCCC4)c(O)c(CN4CCCC4)c3)c2n1`: 40%; for `O=C(Nc1ncccc1O)c1ccc(S(=O)(=O)NCCc2cccs2)cc1`: 70.6%; for `Cc1ccc(-c2noc(-c3ccccc3)n2)cc1`: 90.5%.
On the same count and under the same terms, the same measure for `O=C(c1ccc(Nc2nccc(-c3ccc(Cl)cc3)n2)cc1)N1CC[C@@H](CO)C1`: 117%; for `CC(=O)c1nn(-c2c(Cl)cc(C(F)(F)F)cc2Cl)c(N)c1S(C)=O` (stereo not given): 107%.
Still for that read-out and setting: the same measure for `Cc1cccc(C=NNc2cc(N3CCOCC3)nc(OCCc3ccccn3)n2)c1`: 10.4% (active).
As for `CN1CCN(c2ccc(C(=O)NCc3cnc(C#N)nc3NCC(C)(C)C)cc2)CC1`, the growth is 3.97% (active).
On the same count and under the same terms, the same measure for `CC(N)CCn1c(Nc2cc(Cl)cc(C(F)(F)F)c2)nc2cnc(NC3CCCC3)nc21` (stereo not given): 7.25% (active).
Take `O=C(OI(OC(=O)C(F)(F)F)c1ccccc1)C(F)(F)F`: the growth was 182%.
As for `COc1cc(OC)c2c(O)nc(-c3cc(C)c(OCCO)c(C)c3)nc2c1`, the growth was 72.7%.
On the same count and under the same terms, the same measure for `Cc1c[nH]c(-c2cccc(C(=O)NC3CCC(CCN4CCc5ccc(C#N)cc5CC4)CC3)c2)n1` (stereo not given): 88.4%.
The same measure, in the same setting: the same measure for `CNC(=O)c1cc(Oc2ccc(NC(=O)Nc3ccc(Cl)c(C(F)(F)F)c3)c(F)c2)ccn1`: 74.4%.
